# According to PubChem BioAssay (NCATS):
# A number with no mark means an inactive call. Records with an inconclusive call do not appear. Activity calls are given as the source filed them. Unless noted, calls come from the whole dose curve; as a rule, active = well fitted curve in either direction with a large enough effect (not every such curve was filed as active); inconclusive = small, poorly fitted or top-dose-only effect, or another doubt; inactive = flat fitted curve, though single readings scatter.
# Columns and labels:
# [1] = target: Lysosomal acid glucosylceramidase (Homo sapiens) (UniProt P04062); experiment: Glucocerebrosidase-p2 (AID 348; in the data active = potency below about 10 µM; note: potency is the fitted concentration of half-maximal effect); conditions: purified GBA, blue fluorogenic substrate, 40 min
# Outline: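 Compounds titrated from 0.6 nM upwards against 0.2 nM enzyme in pH 5.9 citric acid/KH2PO4, taurocholate, tween-20; blue fluorogenic substrate 80 uM, 40 min room temperature, stopped and read Ex 365/Em 440 for AC50.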
# [2] = AP1 Signaling Pathway (AID 357); conditions: ME-180 AP-1-bla reporter, EGF-induced, beta-lactamase ratio, 5 h; at 7.69 µM (top of the series) unless noted;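 note: ME-180 reporter cells stimulated with EGF at its EC50 level; % is set by controls: 0 for no effect and ±100 for the full control effect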
# Outline: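 Titration-series screen for positive or negative modulators of EC50 EGF-induced signaling in ME-180 cells carrying an AP-1-driven beta-lactamase reporter. After 5 hours at 37 degrees Celsius, CCF4 460nm/530nm emission ratio gave %Activity; AC50 values derived.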
# [3] = target: Cytochrome P450 1A2 (Homo sapiens) (UniProt P05177); experiment: p450-cyp1a2 (AID 410; calls by dose curve;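 note: -100% = full effect of reference inhibitor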); conditions: recombinant CYP1A2, luciferin-ME demethylation, luminescence; series mostly up to 11.4 µM
# Outline: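 Inhibition was calculated relative to 57 uM furafylline (full inhibition). The reaction used human CYP1A2 at 20nM with Luciferin-ME at its Km, 100uM, driven by an NADPH-regenerating system for 60 min at room temperature.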
# [4] = target: Glucocorticoid receptor (Homo sapiens) (UniProt P04150); experiment: GR-GFP Redistribution (AID 450;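 active = compounds whose dose series gives a full or clear partial fitted curve of increased nuclear translocation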; note: potency is the fitted concentration of half-maximal effect); conditions: U2OS GR-GFP nuclear translocation, laser cytometry, 2 h
# [5] = target: Glucocorticoid receptor (Homo sapiens) (UniProt P04150); experiment: GR-EFC Redistribution (AID 451; calls by dose curve; note: potency is the fitted concentration of half-maximal effect); conditions: CHO-K1 GR-EFC translocation, beta-gal luminescence, 2 h
# Outline: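 CHO-K1 cells expressing nuclear EA and GR-ED fragments of b-gal; compounds titrated up to 46 uM final, 2 h at 37 C. GR nuclear translocation read as complemented b-gal luminescence after 1 h RT detection.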
# [6] = target: Mitogen-activated protein kinase 10 (Mus musculus) (UniProt Q61831); experiment: JNK3 AlphaScreen Assay (AID 530); conditions: JNK3 lysate, c-Jun phosphorylation; series mostly up to 11.4 µM;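 note: kinase came from lysate of stimulated human HepG2 cells; signal reports phosphorylation of biotinylated GST-cJun 1-79 at Ser73 with 10 µM ATP; % is set by controls: 0 for no effect and ±100 for the full control effect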
# Outline: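 qHTS format: compounds tested as titrations against IL-1beta/TNF-alpha-activated HepG2 lysate JNK3 with biotin-GST-cJun substrate and 10 uM ATP at room temperature. Loss of anti-phospho-cJun AlphaScreen signal indicates inhibition.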
# [7] = target: 3',5'-cyclic-AMP phosphodiesterase 4B (Homo sapiens) (UniProt Q07343); experiment: qHTS Assay for Inhibitors of PDE-IV (AID 607; active = well fitted activation curve with a large enough effect in the main read-out, with a control signal flat, not every such curve was filed as active; note: % of control where 0% means no effect); conditions: HEK293 ACTOne CNG channel cells, membrane potential fluorescence; series mostly up to 22.9 µM
# Outline: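 ACTOne HEK293 cells carry a modified cAMP-gated CNG channel and express endogenous PDE4; plated 1000 cells/well, compounds up to 22.9 uM final. Membrane-potential dye fluorescence (ex 535/em 590) was read; parental cells received 10 uM forskolin + 100 uM RO 20-1724.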
# [8] = target: Cytochrome P450 3A4 (Homo sapiens) (UniProt P08684); experiment: qHTS Assay for Inhibitors and Substrates of Cytochrome P450 3A4 (AID 884; active = well fitted curve in the direction sought with a large enough effect; an effect the other way counts as inactive or inconclusive; note: potency is the fitted concentration of half-maximal effect; nearly all actives have a fitted effect of over 50% in size); conditions: recombinant CYP3A4, Luciferin-PPXE luminescence; series mostly up to 57.1 µM
# Outline: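 20 nM human CYP3A4 with 25 uM Luciferin-PPXE (at KM) in 200 mM KPO4, preincubated 10 min with compound; NADPH regeneration started a 60 min RT reaction. Luciferin detected by luminescence, normalized to 57 uM ketoconazole as full inhibition.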
# [9] = target: Cytochrome P450 3A4 (Homo sapiens) (UniProt P08684); experiment: qHTS Assay for Activators of Cytochrome P450 3A4 (AID 885; active = well fitted curve in the direction sought with a large enough effect; an effect the other way counts as inactive or inconclusive; note: nearly all actives have a fitted effect of over 65% in size); conditions: recombinant CYP3A4, Luciferin-PPXE luminescence, 60 min; series mostly up to 11.4 µM
# Outline: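 20nM CYP3A4 + 25uM Luciferin-PPXE (=KM), 200mM KPO4; cpd 10 min RT; NADPH regen, 60 min RT; stop w/ detection buffer, 20 min; luminescence. Normalized to 57 uM ketoconazole.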
# [10] = target: Cytochrome P450 2D6 (Homo sapiens) (UniProt P10635); experiment: qHTS Assay for Inhibitors and Substrates of Cytochrome P450 2D6 (AID 891; active = well fitted curve in the direction sought with a large enough effect; an effect the other way counts as inactive or inconclusive; note: potency is the fitted concentration of half-maximal effect; nearly all actives have a fitted effect of over 60% in size); conditions: recombinant CYP2D6, luciferin-ME EGE luminescence; series mostly up to 11.4 µM
# Outline: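 Human CYP2D6 (5 nM) with 30 uM Luciferin-ME EGE (at Km) in 100 mM KPO4, compound preincubated 10 min, then NADPH regeneration system for 60 min at room temperature. Luciferin read by luminescence; normalized to 1.43 uM quinidine.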
# [11] = NFAT Signaling Pathway (AID 444); conditions: Jurkat NFAT-bla M1, carbachol, beta-lactamase ratio, 5 h; at 7.69 µM (top of the series) unless noted;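 note: carbachol stimulus at about its EC50 of 1 µM final; % is set by controls: 0 for no effect and ±100 for the full control effect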
# Outline: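 Jurkat cells with NFAT-driven β-lactamase reporter and co-expressed M1 receptor, stimulated with carbachol (final 1 uM, ~EC50), compound titration, 5 h at 37 °C. CCF4 loaded 1 h at RT; 460/530 nm ratio gave %activity and AC50.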
# [12] = Stat Signaling Pathway (AID 446); conditions: ME-180 SIE beta-lactamase reporter, IL-6 stimulated, 5 h; at 7.69 µM (top of the series) unless noted;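 note: ME-180 cervical cancer cells given 40 pM IL-6 alongside compound; SIE-controlled beta-lactamase reporter measured as 460/530 nm FRET emission ratio; % is set by controls: 0 for no effect and ±100 for the full control effect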
# Outline: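 ME-180 SIE-bla cells; overnight plating; cpd + IL-6 40 pM, 5 h, 37 C; LiveBLAzer 2.5 h RT; 460/530 nm emission ratio. Normalized to 300 pM IL-6 and 125 nM JAK inhibitor controls.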
# [13] = target: ATP-dependent 6-phosphofructokinase (Trypanosoma brucei brucei) (UniProt O15648); experiment: qHTS Assay to Find Inhibitors of T. brucei phosphofructokinase: hit validation (AID 492961; active = well fitted curve in the direction sought with a large enough effect; an effect the other way counts as inactive or inconclusive; note: % is set by controls: 0 for no effect and ±100 for the full control effect); conditions: T. brucei PFK, ADP-Glo luminescence; series mostly up to 51.4 µM
# Outline: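 Luminescence from ADP-Glo reports ADP generated as T. brucei PFK (1.25 nM) phosphorylates 0.5 mM fructose-6-phosphate using 0.1 mM ATP. Reactions ran 45 min at room temperature, pH 8.0.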
# [14] = qHTS profiling for inhibitors of Plasmodium falciparum proliferation (AID 504749; active = well fitted curve in the direction sought with a large enough effect; an effect the other way counts as inactive or inconclusive; note: potency is the fitted concentration of half-maximal effect; nearly all actives have a fitted effect of over 60% in size); conditions: P. falciparum in erythrocytes, SYBR Green DNA, 72 h
# Outline: (§1)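 Readout was DNA-dye fluorescence from lysed cultures, ex 485/em 535 nm. Parasitized red cells had grown 72 h with compound; data scaled between 0.29 uM artemisinin and DMSO wells and corrected using vehicle-only plates.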
# AS120 = experiment: as above; conditions: P. falciparum in erythrocytes, SYBR Green DNA, 72 h; series mostly up to 28.7 µM
# Outline: as §1
# ATS189 = experiment: as above; conditions: P. falciparum in erythrocytes, SYBR Green DNA, 72 h; series mostly up to 28.7 µM
# Outline: as §1
# W2 = experiment: as above; conditions: P. falciparum in erythrocytes, SYBR Green DNA, 72 h; series mostly up to 28.7 µM
# Outline: as §1
# Glucocorticoid receptor (Homo sapiens), sequence (P04150 whole entry, looked up, the tested form may be a part): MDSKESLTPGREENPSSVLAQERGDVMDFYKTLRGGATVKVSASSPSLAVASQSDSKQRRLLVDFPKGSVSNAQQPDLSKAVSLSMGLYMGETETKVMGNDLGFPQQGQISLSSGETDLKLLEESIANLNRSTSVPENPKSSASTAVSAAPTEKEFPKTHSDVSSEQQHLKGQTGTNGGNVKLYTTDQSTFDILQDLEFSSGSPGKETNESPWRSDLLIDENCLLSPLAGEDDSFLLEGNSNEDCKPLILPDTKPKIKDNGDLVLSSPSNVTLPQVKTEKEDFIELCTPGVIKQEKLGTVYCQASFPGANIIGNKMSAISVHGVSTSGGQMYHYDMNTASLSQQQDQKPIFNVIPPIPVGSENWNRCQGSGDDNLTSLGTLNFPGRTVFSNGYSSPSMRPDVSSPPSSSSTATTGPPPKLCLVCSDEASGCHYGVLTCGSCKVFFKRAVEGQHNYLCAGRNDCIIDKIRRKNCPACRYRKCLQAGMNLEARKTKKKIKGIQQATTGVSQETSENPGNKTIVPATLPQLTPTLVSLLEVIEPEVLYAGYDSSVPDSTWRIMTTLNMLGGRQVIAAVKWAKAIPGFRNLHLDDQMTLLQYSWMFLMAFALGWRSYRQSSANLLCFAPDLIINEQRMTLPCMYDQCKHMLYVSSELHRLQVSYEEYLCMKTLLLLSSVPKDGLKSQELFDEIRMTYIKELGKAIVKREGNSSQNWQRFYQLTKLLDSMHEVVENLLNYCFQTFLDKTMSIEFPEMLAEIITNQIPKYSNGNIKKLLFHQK
# Lysosomal acid glucosylceramidase (Homo sapiens), sequence (P04062 whole entry, looked up): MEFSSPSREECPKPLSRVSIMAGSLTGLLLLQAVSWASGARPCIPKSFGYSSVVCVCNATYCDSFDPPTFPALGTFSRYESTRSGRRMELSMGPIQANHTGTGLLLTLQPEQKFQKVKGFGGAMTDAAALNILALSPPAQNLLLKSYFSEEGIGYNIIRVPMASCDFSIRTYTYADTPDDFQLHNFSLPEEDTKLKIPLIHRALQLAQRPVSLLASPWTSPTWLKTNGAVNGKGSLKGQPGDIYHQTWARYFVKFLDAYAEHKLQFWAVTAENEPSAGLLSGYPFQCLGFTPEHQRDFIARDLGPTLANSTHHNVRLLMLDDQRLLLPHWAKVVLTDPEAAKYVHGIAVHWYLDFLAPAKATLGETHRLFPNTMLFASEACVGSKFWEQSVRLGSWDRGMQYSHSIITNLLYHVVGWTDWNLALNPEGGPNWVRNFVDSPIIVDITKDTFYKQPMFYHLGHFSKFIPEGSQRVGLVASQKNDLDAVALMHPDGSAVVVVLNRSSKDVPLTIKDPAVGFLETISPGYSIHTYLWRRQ
# 3',5'-cyclic-AMP phosphodiesterase 4B (Homo sapiens), sequence (Q07343 whole entry, looked up): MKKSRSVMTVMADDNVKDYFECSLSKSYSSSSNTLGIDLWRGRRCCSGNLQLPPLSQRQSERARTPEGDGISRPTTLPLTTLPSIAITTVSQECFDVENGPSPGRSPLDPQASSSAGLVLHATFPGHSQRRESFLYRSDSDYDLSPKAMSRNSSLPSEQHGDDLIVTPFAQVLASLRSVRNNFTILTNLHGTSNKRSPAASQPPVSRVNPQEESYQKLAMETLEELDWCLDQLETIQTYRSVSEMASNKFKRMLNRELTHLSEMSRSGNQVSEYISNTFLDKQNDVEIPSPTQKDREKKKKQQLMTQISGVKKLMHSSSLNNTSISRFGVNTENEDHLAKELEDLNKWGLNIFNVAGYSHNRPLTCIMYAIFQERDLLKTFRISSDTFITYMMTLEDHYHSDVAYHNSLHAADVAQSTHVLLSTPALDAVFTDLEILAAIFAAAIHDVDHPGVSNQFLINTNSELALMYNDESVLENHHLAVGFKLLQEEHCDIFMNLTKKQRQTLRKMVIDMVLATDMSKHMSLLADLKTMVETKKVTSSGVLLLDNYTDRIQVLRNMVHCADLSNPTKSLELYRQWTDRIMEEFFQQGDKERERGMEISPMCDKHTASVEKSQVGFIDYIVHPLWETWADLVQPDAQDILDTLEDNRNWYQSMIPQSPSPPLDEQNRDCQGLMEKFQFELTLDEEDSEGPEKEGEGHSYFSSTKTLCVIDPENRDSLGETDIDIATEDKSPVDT
# Cytochrome P450 3A4 (Homo sapiens), sequence (P08684 whole entry, looked up): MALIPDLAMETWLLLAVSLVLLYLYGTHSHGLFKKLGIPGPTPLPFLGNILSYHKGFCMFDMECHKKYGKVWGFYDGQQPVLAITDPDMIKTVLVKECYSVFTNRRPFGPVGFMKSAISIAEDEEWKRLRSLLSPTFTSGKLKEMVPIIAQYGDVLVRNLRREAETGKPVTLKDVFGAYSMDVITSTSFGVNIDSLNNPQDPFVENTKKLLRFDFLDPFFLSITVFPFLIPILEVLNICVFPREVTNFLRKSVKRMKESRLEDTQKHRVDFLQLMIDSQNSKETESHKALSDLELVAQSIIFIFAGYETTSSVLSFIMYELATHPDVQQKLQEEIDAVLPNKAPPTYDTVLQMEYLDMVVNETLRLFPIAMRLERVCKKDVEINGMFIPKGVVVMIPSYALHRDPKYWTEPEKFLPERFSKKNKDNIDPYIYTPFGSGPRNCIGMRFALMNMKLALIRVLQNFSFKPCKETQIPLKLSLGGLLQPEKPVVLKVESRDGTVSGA
# Cytochrome P450 2D6 (Homo sapiens), sequence (P10635 whole entry, looked up): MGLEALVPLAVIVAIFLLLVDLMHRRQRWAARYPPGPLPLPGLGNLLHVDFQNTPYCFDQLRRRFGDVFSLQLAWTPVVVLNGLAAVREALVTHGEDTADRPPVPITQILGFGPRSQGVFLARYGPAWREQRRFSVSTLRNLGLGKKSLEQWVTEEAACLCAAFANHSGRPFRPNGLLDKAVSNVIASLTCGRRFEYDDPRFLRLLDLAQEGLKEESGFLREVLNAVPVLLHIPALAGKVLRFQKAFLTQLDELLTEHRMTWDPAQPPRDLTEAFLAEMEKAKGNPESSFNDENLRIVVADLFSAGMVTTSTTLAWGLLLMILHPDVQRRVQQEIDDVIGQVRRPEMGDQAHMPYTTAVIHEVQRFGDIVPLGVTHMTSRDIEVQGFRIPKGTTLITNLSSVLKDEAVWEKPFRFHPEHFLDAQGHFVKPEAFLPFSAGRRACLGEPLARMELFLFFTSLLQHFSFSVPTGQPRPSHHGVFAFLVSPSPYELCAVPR
# Cytochrome P450 1A2 (Homo sapiens), sequence (P05177 whole entry, looked up): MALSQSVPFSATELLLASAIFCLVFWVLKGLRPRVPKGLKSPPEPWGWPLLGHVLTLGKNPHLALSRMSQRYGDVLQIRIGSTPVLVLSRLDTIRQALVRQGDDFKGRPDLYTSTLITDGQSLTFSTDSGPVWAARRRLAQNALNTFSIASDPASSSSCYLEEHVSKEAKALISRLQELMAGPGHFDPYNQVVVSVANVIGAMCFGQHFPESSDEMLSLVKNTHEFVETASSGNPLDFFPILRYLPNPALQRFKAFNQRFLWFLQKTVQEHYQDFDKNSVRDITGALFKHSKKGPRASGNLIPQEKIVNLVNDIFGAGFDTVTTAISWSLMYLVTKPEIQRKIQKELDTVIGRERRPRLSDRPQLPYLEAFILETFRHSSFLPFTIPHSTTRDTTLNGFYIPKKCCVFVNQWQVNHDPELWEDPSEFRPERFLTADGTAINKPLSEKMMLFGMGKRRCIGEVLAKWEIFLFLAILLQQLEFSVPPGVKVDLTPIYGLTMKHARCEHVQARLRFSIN
# ATP-dependent 6-phosphofructokinase (Trypanosoma brucei brucei), sequence (O15648 whole entry, looked up): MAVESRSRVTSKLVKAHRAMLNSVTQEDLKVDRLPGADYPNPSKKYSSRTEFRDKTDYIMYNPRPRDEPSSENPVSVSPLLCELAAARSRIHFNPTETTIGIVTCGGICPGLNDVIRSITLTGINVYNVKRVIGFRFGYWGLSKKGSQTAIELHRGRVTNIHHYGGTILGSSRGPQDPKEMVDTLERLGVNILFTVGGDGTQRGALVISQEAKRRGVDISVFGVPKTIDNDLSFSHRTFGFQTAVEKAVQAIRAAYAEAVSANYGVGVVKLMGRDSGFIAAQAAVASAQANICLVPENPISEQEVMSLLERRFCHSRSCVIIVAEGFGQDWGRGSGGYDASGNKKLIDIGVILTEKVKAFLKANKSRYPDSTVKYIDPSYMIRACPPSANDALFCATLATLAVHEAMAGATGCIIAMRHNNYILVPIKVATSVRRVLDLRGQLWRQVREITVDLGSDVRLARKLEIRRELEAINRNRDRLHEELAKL
Compound,Potency [1] [µM],"activity change, negative = inhibition [2] [%]",Potency [3],Potency [4] [µM],Potency [5] [µM],Potency [6],Potency [7],Potency [8],Potency [9],Potency [10],"activity change, negative = inhibition [11] [%]","activity, negative = inhibition [12] [%]",outcome [13],Potency ([14]; parasite line A),Potency ([14]; parasite line B),Potency (AS120),Potency (ATS189),Potency (W2)
CC(C)c1cc(C(F)(F)F)nc(NNc2nc(C(C)C)cc(C(F)(F)F)n2)n1,> 11.4,-11.8,inactive,> 46,> 9.22,inactive,inactive,3.16 µM (active),inactive,0.126 µM (active),–,–,–,–,–,–,–,–
CC(C)(C)c1ccc(CN2CCN([C@H](c3ccccc3)c3ccc(Cl)cc3)CC2)cc1,> 11.4,2.89,–,> 46,> 9.22,inactive,inactive,–,–,–,-9.36,0.758,inactive,7.94 µM (active),12.6 µM (active),7.94 µM (active),8.91 µM (active),3.38 µM (active)
O=C(O)C[C@@H](C(=O)O)c1ccccc1[N+](=O)[O-],> 11.4,10.5,–,> 46,> 9.22,inactive,–,–,–,–,13,6.64,–,–,–,–,–,–
